This is one part of a sample in which hits are shown more often than they occur.
GIRK2 act: activators of NPY4-receptor-primed GIRK2 channels, summary, cell-based, HEK293, thallium flux. 34,000 tested, under 10 active. activation (% efficacy), % for hits at 37.5 µM. G protein-activated inward rectifier potassium channel 2 (Homo sapiens), P48051. HEK293 GIRK2/NPY4 cells, thallium flux fluorescence;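 active = primary screen hit, no activity in plain HEK293 cells, and in GIRK2-only cells above 5% efficacy rising with concentration; inactive = the rest, including fluorescent compounds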;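 also: efficacy is normalized control-subtracted fluorescence 15 s after thallium addition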
AMPAR-TARP mod: modulators of GluA2-stargazin AMPA receptor complexes, primary screen, cell-based, membrane potential dye; Voltage-dependent calcium channel gamma-2 subunit (Mus musculus) + Glutamate receptor 2 …; HEK293 GluA2+stargazin, membrane potential dye (FDSS), glutamate EC50; hits were called plate by plate, in both directions; calls only at 30 µM; 40,000 tested, 3.5% active; AID 1259245, 2017;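 active = any of four per-well response measures lying three or more SD from its plate-wide compound average, in either direction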
Target sequence (O88602 whole entry, looked up): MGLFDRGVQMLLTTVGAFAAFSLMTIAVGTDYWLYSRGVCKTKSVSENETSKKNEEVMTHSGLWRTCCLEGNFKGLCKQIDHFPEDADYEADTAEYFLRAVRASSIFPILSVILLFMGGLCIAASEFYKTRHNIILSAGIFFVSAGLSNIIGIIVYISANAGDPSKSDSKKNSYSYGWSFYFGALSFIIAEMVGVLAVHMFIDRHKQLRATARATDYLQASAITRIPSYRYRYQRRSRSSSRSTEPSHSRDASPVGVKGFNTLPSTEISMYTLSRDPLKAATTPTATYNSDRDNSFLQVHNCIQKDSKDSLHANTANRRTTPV
Target sequence (P19491 whole entry, looked up): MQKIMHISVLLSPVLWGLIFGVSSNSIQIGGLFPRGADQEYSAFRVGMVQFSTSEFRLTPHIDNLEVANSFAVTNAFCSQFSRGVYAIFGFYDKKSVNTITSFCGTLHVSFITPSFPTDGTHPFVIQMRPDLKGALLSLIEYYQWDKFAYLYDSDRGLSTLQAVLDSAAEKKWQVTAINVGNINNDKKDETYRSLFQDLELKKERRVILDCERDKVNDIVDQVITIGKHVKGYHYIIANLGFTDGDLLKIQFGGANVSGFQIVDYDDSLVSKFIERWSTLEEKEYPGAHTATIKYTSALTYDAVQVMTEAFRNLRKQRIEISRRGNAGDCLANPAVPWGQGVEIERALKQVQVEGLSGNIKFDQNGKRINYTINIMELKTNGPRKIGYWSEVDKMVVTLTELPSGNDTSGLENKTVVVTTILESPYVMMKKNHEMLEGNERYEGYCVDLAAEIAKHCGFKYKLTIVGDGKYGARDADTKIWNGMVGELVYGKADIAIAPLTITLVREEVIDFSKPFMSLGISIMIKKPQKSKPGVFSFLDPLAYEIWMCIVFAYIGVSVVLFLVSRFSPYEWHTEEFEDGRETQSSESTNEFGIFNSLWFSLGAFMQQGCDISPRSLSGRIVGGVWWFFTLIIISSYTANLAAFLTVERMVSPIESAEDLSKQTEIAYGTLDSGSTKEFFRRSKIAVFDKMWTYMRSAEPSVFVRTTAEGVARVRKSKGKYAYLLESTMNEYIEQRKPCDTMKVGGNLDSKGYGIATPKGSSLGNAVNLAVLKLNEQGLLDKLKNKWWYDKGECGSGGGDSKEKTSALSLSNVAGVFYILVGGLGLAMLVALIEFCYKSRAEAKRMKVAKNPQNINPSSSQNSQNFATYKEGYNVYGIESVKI
Numbers without * were called inactive.

For O=C(c1cccs1)N(C(=O)N1CCCCC1)c1ccc(Cl)cc1 the results were AMPAR-TARP mod active.
For O=C(NCC(c1ccsc1)N1CCCCCC1)c1c(F)cccc1Cl (centres undefined) the results were GIRK2 act inactive and AMPAR-TARP mod active.
O=C(Cc1c[nH]c2ccccc12)N1CCN(c2ccc(N3CCCC3)nn2)CC1 was read as GIRK2 act inactive and AMPAR-TARP mod active.
Screening COc1cccc(COc2coc(C(=O)Nc3nc4ccc(Cl)cc4s3)cc2=O)c1 returned GIRK2 act inactive and AMPAR-TARP mod inactive.
`COc1ccc(S(=O)(=O)N2CCN=C2SCc2ccccc2C)cc1` gave AMPAR-TARP mod inactive.
Screening COc1cccc(NC(=O)CC2=NS(=O)(=O)c3ccccc3N2)c1 returned GIRK2 act inactive and AMPAR-TARP mod inactive.
CCOC(=O)c1ccc(S(=O)(=O)NCCOc2ccc(-c3ccc(OC)cc3)nn2)cc1 was read as GIRK2 act inactive and AMPAR-TARP mod inactive.
COc1ccc2nc(N(CCN3CCOCC3)C(=O)/C=C/c3cccc([N+](=O)[O-])c3)sc2c1 was read as GIRK2 act inactive and AMPAR-TARP mod active.
`Cc1ccc(NC(=O)c2coc(NC(=O)c3ccsc3)n2)cc1F` gave GIRK2 act inactive.
`CCOc1cccc2sc(N(Cc3ccncc3)C(=O)c3ccc(S(=O)(=O)N(C)C)cc3)nc12` gave GIRK2 act inactive.
COc1ccc(-c2cc(CC(=O)N3CCc4ccccc4C3)no2)cc1OC was read as GIRK2 act inactive and AMPAR-TARP mod inactive.
For CCOc1ccc(CC(=O)NCC(c2ccc(F)cc2)N2CCOCC2)cc1 (centres undefined) the results were AMPAR-TARP mod inactive.
`CCn1nccc1C(=O)Nc1sc2c(c1C(N)=O)CCN(C(C)=O)C2` gave GIRK2 act inactive and AMPAR-TARP mod inactive.
For CCN(CC)c1ccc(NC(=O)c2csc3c2CCCC3)cc1 the results were AMPAR-TARP mod inactive.
Screening Cc1ccnc(Nc2ccc(NCCNS(=O)(=O)c3ccc4c(c3)OCCO4)nn2)c1 returned GIRK2 act inactive.
Screening CS(=O)(=O)N1CCCc2ccc(NS(=O)(=O)c3ccccc3)cc21 returned AMPAR-TARP mod inactive.
`CCOc1ccc2nc(N(CCN3CCOCC3)C(=O)c3ccc(S(C)(=O)=O)cc3)sc2c1` gave AMPAR-TARP mod active.
For CN(C)C(=O)Cc1ccc(NC(=O)c2cccc(C(F)(F)F)c2)cc1 the results were GIRK2 act inactive and AMPAR-TARP mod inactive.
For O=C(CCCS(=O)(=O)c1ccccc1)Nc1cccc(-c2nc3ccccc3s2)c1 the results were GIRK2 act inactive and AMPAR-TARP mod inactive.
O=C(CSc1nc(=O)n(CC2CCCO2)c2c1CCCC2)Nc1ccc(F)cc1F (centres undefined) was read as GIRK2 act inactive and AMPAR-TARP mod active.
For O=C(CCc1csc(NC(=O)c2cccs2)n1)NCC1CCCCC1 the results were GIRK2 act inactive and AMPAR-TARP mod inactive.
`O=C(CCCS(=O)(=O)c1ccc(F)cc1)N(Cc1ccco1)c1nc2c(Cl)cccc2s1` gave AMPAR-TARP mod inactive.
COc1ccc(OC)c2c1sc(=NC(=O)c1cc(C)no1)n2C was read as GIRK2 act inactive and AMPAR-TARP mod inactive.
Cc1cc(N2CCOCC2)nc(N2CCN(C(=O)Cc3cccs3)CC2)n1 was read as GIRK2 act inactive and AMPAR-TARP mod active.
CC(C)(C)C(=O)Nc1sc(SCC(=O)NC2CC2)nc1-c1ccccc1 was read as GIRK2 act inactive and AMPAR-TARP mod inactive.
`CC(C)N1CCC(CNC(=O)c2c(F)cccc2F)CC1` gave GIRK2 act inactive.
`Cc1cccc(NC2SC(=O)N(Cc3ccccc3)C2=O)c1` (centres undefined) gave GIRK2 act inactive and AMPAR-TARP mod active.
Cc1ccc(S(=O)(=O)NCCn2nc(C)c(Cl)c2C)c(C)c1 was read as GIRK2 act inactive and AMPAR-TARP mod active.
For COc1ccc(CCC(=O)Nc2ccc(N3CCCCC3=O)c(OC)c2)cc1 the results were GIRK2 act inactive and AMPAR-TARP mod inactive.
`CC(C)CCN1C(=O)C(C)(C)COc2cc(NC(=O)COc3ccccc3)ccc21` gave AMPAR-TARP mod inactive.
Screening CCC(CC)C(=O)N1CCN(c2ncnc3c2nnn3-c2cccc(OC)c2)CC1 returned AMPAR-TARP mod active.
For COc1ccc(CCS(=O)(=O)NCC2CCN(c3ncccn3)CC2)cc1 the results were GIRK2 act inactive and AMPAR-TARP mod inactive.
`Brc1cccc(-c2nnc3sc(-c4cccnc4)nn23)c1` gave GIRK2 act inactive and AMPAR-TARP mod active.
For CCOc1ccc(N2C(=O)/C(=C\c3ccc(O)cc3)SC2=S)cc1 the results were AMPAR-TARP mod active.
CCn1nnc2c(SCC(=O)Nc3ccc4c(c3)OCO4)ncnc21 was read as GIRK2 act inactive and AMPAR-TARP mod inactive.
For CCc1nnc(NC(=O)c2nnn(-c3ccc(OC)cc3)c2C)s1 the results were GIRK2 act inactive and AMPAR-TARP mod inactive.
`N#Cc1cccc(NC(=O)CSc2ncc(S(=O)(=O)c3cccs3)c(N)n2)c1` gave GIRK2 act inactive and AMPAR-TARP mod inactive.
Screening Cn1c(=O)c2c(nc3n2CC(c2ccc(F)cc2)=NN3CC(=O)O)n(C)c1=O returned AMPAR-TARP mod inactive.
For OC(COc1ccc2cc(Br)ccc2c1)CN1CCN(c2ccccn2)CC1 (centres undefined) the results were AMPAR-TARP mod active.
Screening COc1ccc(C(=O)N2CCN(CCn3nc(C)cc3C)CC2)cc1 returned GIRK2 act inactive and AMPAR-TARP mod inactive.
Cc1ccc(CNC(=O)Cn2cnc(-c3ccc(C)cc3)cc2=O)cc1 was read as GIRK2 act inactive and AMPAR-TARP mod inactive.
For Cc1cc([N+](=O)[O-])ccc1NC(=O)c1ccc(=O)n(Cc2ccccc2)c1 the results were GIRK2 act inactive and AMPAR-TARP mod inactive.
Screening CN1C(=O)C(C)(C)COc2cc(NC(=O)c3ccno3)ccc21 returned GIRK2 act inactive and AMPAR-TARP mod inactive.
For Cc1cc(C)cc(-n2nnc(-c3nc(-c4ccc(F)cc4)no3)c2N)c1 the results were AMPAR-TARP mod inactive.
`O=C(c1ccc(S(=O)(=O)N2CCc3ccccc3C2)cc1)N1CCCC1` gave AMPAR-TARP mod inactive.
`COc1cc(/C=C2\SC(=S)N(c3ccccc3Br)C2=O)ccc1O` gave AMPAR-TARP mod active.
Screening O=C(c1ccc(Cl)cc1)c1ccc(OCC(O)CN2CCN(c3ccccn3)CC2)cc1 (centres undefined) returned AMPAR-TARP mod inactive.
Screening CC(C)NC(=O)c1ccc(Cn2c(SCC#N)nc3ccccc3c2=O)cc1 returned GIRK2 act inactive and AMPAR-TARP mod inactive.
CC(C)Sc1cccc(C(=O)Nc2sccc2C(N)=O)c1 was read as AMPAR-TARP mod active.

High-throughput results as filed in PubChem.
